# Assay results: PubChem BioAssay (NCATS)
# Records with an inconclusive call do not appear. Where a call stands in place of a potency, no number is given. Values without a mark were called inactive. The source made the active and inactive calls. Calls follow the shape of the dose curve; as a rule, active = well fitted inhibition curve with a large enough effect; inconclusive = small, poorly fitted or top-dose-only effect; inactive = flat fitted curve, though single readings scatter.
# Target: Aldehyde dehydrogenase, mitochondrial (Homo sapiens) (UniProt P05091)
# Test: qHTS for Inhibitors of the Aldehyde Dehydrogenase Family (ALDH2) Primary screen (AID 2061308); also: nearly all actives have a fitted effect of over 55% in size
# Conditions: ALDH2 enzyme inhibition qHTS, 1536-well; series mostly up to 56 µM
SMILES,Potency,"activity change, negative = inhibition"
O=C(O)C[C@H](O)C[C@H](O)/C=C/c1c(C2CC2)nc2ccccc2c1-c1ccc(F)cc1,inactive,–
NCC(=O)Nc1ccc(-n2nc(C(F)(F)F)cc2-c2ccc3c(ccc4ccccc43)c2)cc1,inactive,–
CCc1nc(-c2cccc(C)c2)c(-c2ccnc(NC(=O)c3ccccc3)c2)s1,inactive,–
COc1cc2c(NC3CCN(CC4CCCCC4)CC3)nc(N3CCCN(C(C)C)CC3)nc2cc1OCCCN1CCCCC1,inactive,–
CC(C)N(CCCNC(=O)Nc1ccc(C(C)(C)C)cc1)C[C@H]1O[C@@H](n2ccc3c(N)ncnc32)[C@H](O)[C@@H]1O,inactive,–
Cc1cnc(Nc2cccc(CN3CCOCC3)c2)nc1Nc1cccc(S(=O)(=O)NC(C)(C)C)c1,inactive,–
C[C@@]1(c2cc(-c3cncnc3)c(F)cc2F)CCSC(N)=N1,inactive,–
CCN(CCO)CCCC(C)Nc1ccnc2cc(Cl)ccc12 (stereo not given),–,2.52% [at 5.59 µM]
CC(C)N(CCCNC(=O)Nc1ccc(C(C)(C)C)cc1)C[C@H]1O[C@@H](n2cc(Br)c3c(N)ncnc32)[C@H](O)[C@@H]1O,inactive,–
CCCCOc1nc(N)c2c(n1)N(Cc1cccc(CN3CCCC3)c1)CC(=O)N2,inactive,–
Nc1ncnc2c1c(-c1cccc(OCc3ccccc3)c1)cn2C1CC(CN2CCC2)C1 (stereo not given),inactive,–
Cc1nc(C(=O)NCC(=O)O)c(O)c2ccc(Oc3ccccc3)cc12,inactive,–
OCCn1cc(-c2cnc3nnn(Cc4ccc5ncccc5c4)c3n2)cn1,inactive,–
COc1cc(C)c(Sc2cnc(NC(=O)c3ccc(CNC(C)C(C)C)cc3)s2)cc1C(=O)N1CCN(C(C)=O)CC1 (stereo not given),inactive,–
Cc1nnc(C(C)C)n1C1CC2CCC(C1)N2CCC(NC(=O)C1CCC(F)(F)CC1)c1ccccc1 (stereo not given),inactive,–
Cc1nn(C)c(COc2ccc(N3CCN(S(=O)(=O)N(C)C)CC3)cc2)c1-c1cccc2c(CCCOc3cccc4ccccc34)c(C(=O)O)n(CCN3CCOCC3)c12,inactive,–
Cc1cc(C)cc(NC(=O)Cc2ccc(OC(C)(C)C(=O)O)cc2)c1,inactive,–
OC(c1ccc(-c2ccc(CN3CCN(Cc4ccncc4)CC3)cc2)c(F)c1)(C(F)(F)F)C(F)(F)F,inactive,–
Cn1cncc1C(N)(c1ccc(Cl)cc1)c1ccc2c(c1)c(-c1cccc(Cl)c1)cc(=O)n2C (stereo not given),inactive,–
CN(C)N(C)C(=O)[C@@]1(Cc2ccccc2)CCCN(C(=O)[C@@H](Cc2c[nH]c3ccccc23)NC(=O)C(C)(C)N)C1,inactive,–

SMILES,Potency,"activity change, negative = inhibition"
CC(C)(C)NC(=O)Nc1cccc(Nc2ncc(F)c(NC(C)(C)CO)n2)c1,inactive,–
C=C1[C@H](CO)[C@@H](O)C[C@@H]1n1cnc2c(=O)[nH]c(N)nc21,inactive,–
CNC(=O)c1ccc(N2C(=S)N(c3cnc(C#N)c(C(F)(F)F)c3)C(=O)C23CCC3)cc1F,inactive,–
Cn1cc(-c2cnn3c(N)c(Br)c([C@@H]4CCCNC4)nc23)cn1,inactive,–
Cc1ccc2nc(NC(=O)CSc3nc4c(c(=O)n3-c3ccccc3)SCC4)sc2c1,inactive,–
CC1(C)Cc2c(-c3ccccc3)c(-c3ccc(Cl)cc3)c(CC(=O)O)n2C1,inactive,–
Cc1cc(Nc2ncnc3ccc(-c4ccc(CNCCS(C)(=O)=O)o4)cc23)ccc1Oc1ccn2ncnc2c1,inactive,–
CCOc1cc2c(c(F)c1OCC)C(=N)N(CC(=O)c1cc(N3CCOCC3)c(OC)c(C(C)(C)C)c1)C2,inactive,–
COc1cc2c(cc1OC)CN(CCc1ccc(NC(=O)c3cccc4c(=O)c5cccc(OC)c5[nH]c34)cc1)CC2,inactive,–
CC(C)C(=O)Nc1ncc(-c2cc(C(F)F)nn2-c2c(Cl)cccc2Cl)s1,inactive,–
O=C(O)Cn1nnc(-c2cc(N3CCC(Oc4cc(F)ccc4Br)CC3)no2)n1,inactive,–
O=C(NC[C@H](O)CN1CCc2ccccc2C1)c1cc(NC2COC2)ncn1,inactive,–
Cn1cc(-c2ccc3nnc(C(F)(F)c4ccc5ncccc5c4)n3n2)cn1,inactive,–
CCNCc1nc2c(N)nc3ccccc3c2n1CC(C)(C)O,inactive,–
COc1cccc(Nc2c(C(N)=O)cnc3c(C)cc(S(=O)(=O)c4cccc(C(=O)N(C)C)c4)cc23)c1,inactive,–
C[C@H]1Oc2cc(cnc2N)-c2c(nn(C)c2C#N)CN(C)C(=O)c2ccc(F)cc21,inactive,–
C=Cc1cc(O)cc2nc(-c3ccc(O)c(F)c3)oc12,inactive,–
CC1(C)CCC(c2ccc(Cl)cc2)=C(CN2CCN(c3ccc(C(=O)NS(=O)(=O)c4ccc(N[C@H](CCN5CCOCC5)CSc5ccccc5)c(S(=O)(=O)C(F)(F)F)c4)cc3)CC2)C1,inactive,–
CC(=O)N1CCN(CCOc2ccc(C3CCN(C4=Nn5c(nnc5C(F)(F)F)CC4)CC3)cc2)CC1,inactive,–
CCN(c1cc(-c2ccc(CN3CCOCC3)cc2)cc(C(=O)NCc2c(C)cc(C)[nH]c2=O)c1C)C1CCOCC1,inactive,–
